PubChem BioAssay AID1645838 (ICCB-Longwood Screening Facility, Harvard Medical School, 2021)
Where “and” joins values, the source holds several entries; their conditions need not be identical. Equal values may be shown once. Screen size: about 2,000 compounds; about 100 (5%) were called active. Rule as the data show it: active = z-score above about 2; inactive = the rest. The list comes from a sample in which actives are over-represented; it also holds similar structures and randomly drawn compounds. Where a structure was tested more than once in an assay, its records may differ in their call.

Test: modulators of mitochondrial supercomplex assembly, cell-based, luminescence, Hoechst nuclei count (AID 1645838);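 also: control cybrid cells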;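 as to z-score: higher means more mitochondrial supercomplex formation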
Details: Cells, luminescence/Hoechst cell count ratio, supercomplex reporter; for z-score: stronger effect = higher value; for cell count: measured here: cell number, Hoechst nuclei count
[1] = library stock concentration (final well concentration not given) 80 uM
[2] = library stock concentration (final well concentration not given) 400 uM
[3] = library stock concentration (final well concentration not given) 2 mM
[4] = library stock concentration (final well concentration not given) 10 mM
[5] = library stock concentration (final well concentration not given) 46 uM
[6] = library stock concentration (final well concentration not given) 278 uM
[7] = library stock concentration (final well concentration not given) 1.67 mM

CC(C)(C)CCN1C[C@@H]2C(CNC(=O)c3cc(Cl)cc(Cl)c3)[C@@H]2C1 (stereo not given in full)
z-score [1]: 0.249 (inactive) | z-score [2]: -0.0169 (inactive) | z-score [3]: -0.303 (inactive) | z-score [4]: -0.298 (inactive) | cell count [1]: 4670 | cell count [2]: 5180 | cell count [3]: 5270 | cell count [4]: 4390

CCCCC[C@H](O)/C=C/[C@@H]1[C@H]2CC(CCCCC(=O)O)O[C@H]2C[C@H]1O (stereo not given in full)
z-score: -0.784 (inactive) | cell count: 6080

O=C(NC(=O)c1c(F)cccc1Cl)NC1c2ccccc2-c2ccccc21
z-score [5]: -0.18 (inactive) | z-score [6]: -0.113 (inactive) | z-score [7]: -0.216 (inactive) | z-score [4]: -0.278 (inactive) | cell count [5]: 6490 | cell count [6]: 6240 | cell count [7]: 6190 | cell count [4]: 5520

CC(C=CC1=C(C)CCCC1(C)C)=CC=CC(C)=CC(=O)O
z-score [5]: -0.113 (inactive) | z-score [6]: -0.063 (inactive) | z-score [7]: -0.22 (inactive) | z-score [4]: 0.0473 (inactive) | cell count [5]: 5180 | cell count [6]: 5150 | cell count [7]: 5430 | cell count [4]: 4870

O=C1NC(=O)/C(=C/c2ccc3nccnc3c2)S1
z-score: 0.662 (inactive) | cell count: 4050

O=C1NC(=O)/C(=C/c2ccc3c(c2)OC(F)(F)O3)S1
z-score: 0.349 (inactive) | cell count: 4670

O=C1NC(=O)C(=Cc2ccc3nccnc3c2)S1
z-score [1]: -0.0169 (inactive) and -0.181 (inactive) | z-score [2]: 0.573 (inactive) and -0.161 (inactive) | z-score [3]: 1.47 (inactive) and -0.299 (inactive) | z-score [4]: 2.46 (active) and -0.465 (inactive) | cell count [1]: 4280 and 5470 | cell count [2]: 4140 and 5420 | cell count [3]: 3800 and 5820 | cell count [4]: 2300 and 3900

CCCCCCCCCCC(=O)O
z-score [5]: -0.0477 (inactive) | z-score [6]: 0.267 (inactive) | z-score [7]: -0.0647 (inactive) | z-score [4]: 0.212 (inactive) | cell count [5]: 6640 | cell count [6]: 6810 | cell count [7]: 6810 | cell count [4]: 6380

CC(C)(CCCCCCCCCCC(C)(C)CC(=O)O)CC(=O)O
z-score: 2.9 (active) | cell count: 5040

CCCCCCCCCCCCCCCC(=O)O
z-score: -0.762 (inactive) | cell count: 5780

COC1C(N(C)C(=O)c2ccccc2)C[C@@H]2O[C@]1(C)n1c3ccccc3c3c4c(c5c6ccccc6n2c5c31)C(=O)NC4 (stereo not given in full)
outcome (library stock 2 mM): inactive; censored for cell count | outcome (library stock 10 mM): inactive; censored for cell count | z-score [1]: 0.298 (inactive) | z-score [2]: 1.12 (inactive) | cell count [1]: 5280 | cell count [2]: 4120

CCOC(=O)c1c(Cc2cccc(Cl)c2)[nH]c2c1cc(O)c1ccccc12
z-score: 0.267 (inactive) | cell count: 5070

CCCCC(C)(O)C/C=C/[C@H]1[C@H](O)CC(=O)[C@H]1CCCCCCC(=O)OC (stereo not given in full)
z-score: -0.356 (inactive) | cell count: 5650

OCc1cc(C(O)CNCCCCCCOCCCCc2ccccc2)ccc1O (stereo not given)
z-score [1]: 1.97 (active) | z-score [2]: 1.87 (inactive) | z-score [3]: 1.36 (inactive) | z-score [4]: 1.79 (inactive) | cell count [1]: 4600 | cell count [2]: 4730 | cell count [3]: 4660 | cell count [4]: 3230

CC(C)NCC(O)c1ccc(O)c(O)c1 (stereo not given)
z-score [5]: 0.406 (inactive) | z-score [6]: 0.956 (inactive) | z-score [7]: 0.578 (inactive) | z-score [4]: 1.22 (inactive) | cell count [5]: 6420 | cell count [6]: 6030 | cell count [7]: 6690 | cell count [4]: 6300

NC(=O)c1cccc(-c2cccc(OC(=O)NCCCCCCc3ccccc3)c2)c1
z-score: 0.191 (inactive) | cell count: 4760

COc1cc(C2c3cc4c(cc3C(O)[C@H]3COC(=O)[C@@H]23)OCO4)cc(OC)c1OC (stereo not given in full)
outcome (library stock 2 mM): inactive; censored for cell count | outcome (library stock 10 mM): inactive; censored for cell count | z-score [1]: -0.602 (inactive) | z-score [2]: -0.324 (inactive) | cell count [1]: 5600 | cell count [2]: 3990

O=C(O)CCC/C=C\C[C@@H]1[C@@H](/C=C/C(=O)CCc2ccccc2)[C@H](O)C[C@@H]1O
z-score: 0.328 (inactive) | cell count: 4980

CCCCC[C@H](O)/C=C/[C@H]1C=CC(=O)[C@@H]1C/C=C\CCCC(=O)O
z-score: 0.972 (inactive) | cell count: 5050

Oc1ccc(C=NN(Cc2ccccc2)Cc2ccccc2)cc1
z-score [1]: 0.58 (inactive) | z-score [2]: 0.621 (inactive) | z-score [3]: 0.515 (inactive) | z-score [4]: 1.23 (inactive) | cell count [1]: 4430 | cell count [2]: 4410 | cell count [3]: 3940 | cell count [4]: 3600

CC1(C)OC2CO[C@@]3(COS(N)(=O)=O)OC(C)(C)OC3C2O1 (stereo not given in full)
z-score [1]: 0.166 (inactive) | z-score [2]: 0.0797 (inactive) | z-score [3]: 0.165 (inactive) | z-score [4]: -0.169 (inactive) | cell count [1]: 6240 | cell count [2]: 6200 | cell count [3]: 5750 | cell count [4]: 5940

CCCCCCCCCCCCCCCCC(=O)NCCO
z-score: 0.812 (inactive) | cell count: 5880

CC(N)c1ccc(C(=O)Nc2ccnc3[nH]ccc23)cc1 (stereo not given)
z-score [1]: 0.0935 (inactive) | z-score [2]: -0.0384 (inactive) | z-score [3]: -0.229 (inactive) | z-score [4]: 0.129 (inactive) | cell count [1]: 5400 | cell count [2]: 5420 | cell count [3]: 5670 | cell count [4]: 3470

O=C(Cc1cccc(OC(F)(F)F)c1)Nc1ccc(CCCCc2nnc(NC(=O)Cc3ccccn3)s2)nn1
z-score [5]: 1.3 (inactive) | z-score [6]: 3.8 (active) | z-score [7]: 4.04 (active) | z-score [4]: 4.54 (active) | cell count [5]: 5940 | cell count [6]: 4200 | cell count [7]: 4190 | cell count [4]: 3940

NC(=O)c1cnc(NC2CCCCC2N)nc1Nc1cccc(-n2nccn2)c1 (stereo not given)
z-score [1]: -0.155 (inactive) | z-score [2]: -0.103 (inactive) | z-score [3]: 0.129 (inactive) | z-score [4]: 0.743 (inactive) | cell count [1]: 5260 | cell count [2]: 4840 | cell count [3]: 5390 | cell count [4]: 3000
